# Most compounds without a hit are left out; they make up all but 3.8% or so of the library.
# TGFb SMAD3 inh = TGF-b pathway inhibition | HepG2 CAGA-GFP TGF-b/SMAD3 reporter, GFP fluorescence, 18 h; TGF-beta stimulated, 500 pg/mL final | Potency, µM (top dose mostly 46.1 µM), for inactives: at the top dose activity, negative = inhibition, actives largely listed as inhibitors | 410,000 tested, 1.2% active; also: % is scaled to controls: 0 for no effect and ±100 for the full control effect; nearly all actives have a fitted effect of over 65% in size
#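 HEPG2 CAGA-GFP reporter cells (1000/well, DMEM with 1% FBS) received compounds, then recombinant TGF-beta at 500 pg/mL final for 18 hours at 37 degrees C. Per-cell GFP summed per well was normalised to unstimulated and stimulated DMSO controls before curve fitting.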
# HepG2 tox = counter-screen for TGF-b inhibitors: cytotoxicity in HepG2 cells | 410,000 tested, 0.76% active | HepG2 CAGA-GFP viability, ATP luminescence, 18 h | AID 588856 | Potency, µM (series often up to 46.1 µM), without a hit: at the top dose activity change, negative = cytotoxicity, most hits filed as cytotoxic
#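 HepG2 CAGA-GFP cells (1000/well, DMEM with 1% FBS) received compound, then TGF-beta at 500 pg/mL final, and were incubated 18 hours at 37 degrees C. Viability was read by CellTiter-Glo luminescence. Media-only wells were set as complete cell-killing and DMSO as no toxicity.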
# ATXN2 expr inh = inhibitors of ATXN2 expression. HEK-293 ATXN2-luciferase reporter, luminescence, 24 h. Potency, µM (highest dose often 57 µM), for the others: top-dose activity change, negative = inhibition, actives largely listed as inhibitors. 360,000 tested, 0.72% active; also: % is scaled to controls: 0 for no effect and ±100 for the full control effect; nearly all actives have a fitted effect of over 55% in size
#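 ATXN2-luciferase reporter cells (luciferase flanked by upstream and downstream ATXN2 gene portions) were treated 24 h at 37 °C with compounds at up to 57 uM. SteadyGlo luminescence gave expression; GF-AFC fluorescence gave viability.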
# HT1080 IDH1KD tx = kills HT-1080 cells with IDH1 knockdown | HT-1080 IDH1 knockdown viability, ATP luminescence, 48 h | Potency, µM (titrated, usually from 46.1 µM), without a hit: at the highest dose activity, negative = toxicity, actives largely listed as cytotoxic | 360,000 tested, 2% active;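 also: 0% = DMSO wells and -100% = cell-free medium wells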
#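 Using the IDH1-knockdown HT-1080 line run in the same batch and compound series as the NT line, viability after 48 h at 37 °C was determined by CellTiter-Glo luminescence and expressed as % activity.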
# S2 tox = viability counter-screen for ATXN expression inhibitors; S2 cells (HEK-293 line with an ATXN2-luciferase reporter) viability, CellTiter-Fluor protease fluorescence, 24 h; Potency, µM (series often up to 56.7 µM), usual class: cytotoxic; 400,000 tested, 0.49% active; also: nearly all actives have a fitted effect of over 40% in size
# HT1080-NT tox = kills 2HG-producing HT-1080-NT fibrosarcoma cells; 360,000 tested, 1.6% active; HT-1080-NT fibrosarcoma viability, CellTiter-Glo ATP luminescence, 48 h; Potency, µM (series often up to 46.1 µM), for the others: at the top dose activity, negative = less viability, hits mostly cytotoxic;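 also: NT is the 2HG producing partner of a matched IDH1 knockdown line; 0% = DMSO-treated cells and -100% = media-only wells without cells; nearly all actives have a fitted effect of over 55% in size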
#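 Toxicity toward the 2HG-producing NT line was scored as %Activity, normalised to DMSO and no-cell wells, from CellTiter-Glo luminescence after 48 hours' treatment.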
# The depositor's hits bear a star; i = inactive; ? = inconclusive; nt = no result given; [ ] = remark or other dose. Calls follow the shape of the dose curve; as a rule, active = well fitted curve in the direction sought with a large enough effect; inconclusive = small, poorly fitted or top-dose-only effect, or another doubt; inactive = no such curve, though single readings can be large; an effect the other way counts as inactive or inconclusive. Potency is read from the fitted curve at half-maximal effect.
SMILES,TGFb SMAD3 inh,HepG2 tox,ATXN2 expr inh,HT1080 IDH1KD tx,S2 tox,HT1080-NT tox
COc1ccc(NC(=O)N(C)[C@H]2C[C@H]3c4[nH]c5ccc(-c6ccc7c(c6)OCO7)cc5c4CCN3C[C@H]2[C@H](C)O)cc1,?,-83%,16µM*,23µM*,20µM*,23µM*
O=C(Nc1ncccc1O)c1ccc(NS(=O)(=O)c2ccc3[nH]c(=O)[nH]c3c2)cc1,-9%,-16%,0%,?,i,?
Nc1nc(Nc2ccccc2)nc(NCc2ccccc2)c1[N+](=O)[O-],-20%,-14%,-18%,16µM*,?,?
Cc1coc2c(C)c3oc(=O)c(CCC(=O)NCCCn4ccnc4)c(C)c3cc12,?,-20%,0%,-6%,i,0%
Cc1ccc(C(=O)c2c(C)oc3c2C(=O)C(=O)c2ccccc2-3)cc1,?,-62%,?,?,nt,?
CCOC(=O)Cn1cc(C(=O)c2ccco2)c2ccccc21,-3%,-36%,32µM*,-1%,?,-12%
COc1ccc(NC(=O)CCc2nc3c(C)nn(-c4ccc(C)cc4)c3n(C)c2=O)cc1,-27%,-1%,2%,nt,i,nt
CNC(=O)c1ccc(Nc2nc(-c3ccccc3)nc3ccccc23)cc1,9%,-46%,3%,18µM*,i,18µM*
COc1ccccc1CNc1nc(Nc2ccccc2OC)c2sccc2n1,-9%,-30%,-8%,5%,i,17%
CCOC(=O)c1[nH]c(C)c(C(=O)Nc2ccc(C)c(Cl)c2)c1C,5%,-32%,0%,13µM*,?,0%[9.24 µM]
CC1CCC(NC(=O)c2ccc(CSc3nc4ccncc4n3Cc3ccc(F)cc3)cc2)CC1 (stereo unspecified),3.5µM*,-30%,?,nt,?,nt
CCC(=O)OCC(=O)[C@@]1(OC(=O)CC)[C@H](C)C[C@@H]2[C@H]3CCC4=CC(=O)C=C[C@]4(C)[C@]3(Cl)[C@@H](O)C[C@@]21C,nt,nt,nt,nt,i,nt
O=C(N/N=C/c1ccsc1)c1cc(-c2ccncc2)nc2ccccc12,?,9%,-18%,?,?,4.6µM*
C#CCOCCOCCOCCNc1nc(N2CCN(C(=O)CCCCCCCCCCNC(=O)Cn3cc(C[C@@H](C)O)nn3)CC2)nc(N2CCN(C(=O)CCCCCCCCCCNC(=O)[C@H](CCCCN)n3cc(C[C@@H](C)CC)nn3)CC2)n1,?,13µM*,25µM*,21µM*,20µM*,?
Cc1ccnc2ccc(I)cc12,-1%,4%,nt,nt,nt,nt
COc1ccc(C(=O)N2CCN(Cc3ccccc3)CC2)cc1[N+](=O)[O-],-14%,-18%,nt,-3%,i,1%
COc1c(CC=C(C)C)cc(C2CC(=O)c3c(O)cc(O)cc3O2)cc1CC=C(C)C (stereo unspecified),14µM*,16µM*,?,?,nt,?
COc1ccc(/C=C/C(=O)Nc2ccc3nc4c(c(Nc5ccccc5OC)c3c2)CCCC4)cc1,7.1µM*,-84%,nt,nt,nt,nt
COc1ccc(NC(=O)N(C)C[C@H]2Oc3c(NC(=O)c4ccncc4)cccc3C(=O)N([C@H](C)CO)C[C@@H]2C)cc1,1%,8%,-3%,-4%,i,24%
Cc1ccc(-c2cc(C(F)(F)F)n3nc(C(=O)Nc4ccc(Cl)cc4Cl)cc3n2)cc1,5%,7%,7%,nt,i,nt
Cc1ccc(-c2nc(NC(=O)c3nn(C)cc3[N+](=O)[O-])sc2C)cc1C,?,-80%,?,4.1µM*,i,21µM*
O=C(Nc1ccc(OC(F)F)c(Cl)c1)C(c1ccccc1)c1ccccc1,22µM*,20µM*,?,16µM*,i,?
CC(=O)Nc1ccc(NC(=O)c2ccc(Cl)c(S(=O)(=O)N3CCc4ccccc43)c2)cc1,0%,1%,-20%,2%,?,-7%
Cc1nn(Cc2cccc(C(=O)N3N=C(C(F)F)CC3(O)C(F)F)c2)c(C)c1[N+](=O)[O-] (stereo unspecified),0%,-18%,-7%,?,i,-19%
CCS(=O)(=O)N1CC(CC#N)(n2cc(-c3ncnc4[nH]ccc34)cn2)C1,nt,nt,15%,nt,nt,nt
O=C(Cn1cc(SCc2cccc(C(F)(F)F)c2)c2ccccc21)N1CCCCCC1,?,-14%,nt,nt,nt,nt
Oc1cccc(-c2sc3ccccc3c2-c2ccc(OCCN3CCCCC3)cc2)c1,nt,nt,?,12µM*,?,21µM*
